# Screening data from PubChem BioAssay.
# D2 ag-1 – activates the human D2 dopamine receptor; 360,000 tested, 0.084% active; activation, % (no concentration beside the values); DiscoveRx PathHunter D2 beta-arrestin, luminescence, 90 min; 100% = 57 uM dopamine signal; AID 624465; P14416; in the data active = activation above about 40%; inconclusive = between about 15% and that limit
#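 Agonist mode: compounds alone added to overnight-plated D2 PathHunter cells for 90 min at 37 C, with 57 uM final dopamine (EC100) defining full response. Beta-arrestin recruitment detected by chemiluminescent reagent, read after 1 h at ambient temperature.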
# D2 PAM-1 – positively modulates the human D2 dopamine receptor allosterically; HEK293 T-REx D2, calcium flux, EC20 dopamine potentiation; 340,000 tested, 0.34% active; potentiation, % at 10 µM;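 active = potentiation over 3 SD above the plate norm, cut at about 30% in these data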; note: 0% is about no effect
#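 Primary screen. Calcium kinetics in induced HEK293 T-REx D2 cells: compound pre-addition 180 s, EC20 dopamine, 180 s more.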
# D2 ag-2 – agonists of human D2 dopamine receptor. P14416. HEK293 T-REx D2 cells, calcium flux agonist mode. activation, % at 2 µM. 340,000 tested, 0.53% active;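 active = activation over 3 SD above normal in the single-dose calcium agonist read, cut at about 30% in these data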; note: 0% is about no effect
#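 Calcium-flux readout, 1 cycle/sec over 180 s following compound pin transfer, in inducible HEK293 Trex D2 cells (force-coupled); dopamine controls included. Positive calcium responses during this window marked compounds as potential agonists.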
# D2 PAM-2 – human D2 receptor positive allosteric modulation. P14416. DiscoveRx D2 beta-arrestin cells, luminescence, 90 min; 100% = 57 uM dopamine signal. potentiation, % (no concentration beside the values). 360,000 tested, 0.23% active; in the data active = potentiation above about 50%; inconclusive = mostly about 30% to 49%
#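 PathHunter D2 cells, attached overnight at 37 deg C, received compound in DMSO plus dopamine at EC20 (50 nM final) for 90 min at 37 deg C. Beta-arrestin recruitment was read as luminescence after 1 h with detection reagent at ambient temperature.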
# B2AR arrestin – beta2AR (human) beta-arrestin recruitment activity | beta-arrestin recruitment to beta2AR, cell-based reporter | Potency, µM (series often up to 46.1 µM), without a hit: at the top dose activation, actives largely listed as activators | 330,000 tested, 0.02% active;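 note: potency is the fitted concentration of half-maximal effect; 0% = DMSO controls and full agonism = EC100 isoproterenol or metaproterenol; nearly all actives have a fitted effect of over 65% in size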
# D2 antag – antagonists of human D2 dopamine receptor; P14416; HEK293 TREx D2 cells, calcium flux, dopamine EC80; inhibition, % at 10 µM; 340,000 tested, 2% active; AID 485344; in the data active = inhibition above about 30%; inactive = below that, where a call was filed; note: 0% is about no effect
#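 Calcium mobilization kinetics were recorded at 1 s intervals in tetracycline-induced HEK293 T-REx D2 cells, first for 180 s after compound addition and then 180 s after EC80 dopamine.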
# D3 ag – D3 receptor agonism confirmed, beta-arrestin readout | shares compounds with D2 ag-2 | DiscoveRx D3 beta-arrestin cells, luminescence, 90 min | Potency, µM (highest dose often 76.9 µM), for inactives: at the highest dose activation, actives largely listed as activators | 2,300 tested, 4% active | AID 720506;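 note: potency is the fitted concentration of half-maximal effect; 100% = dopamine control response; nearly all actives have a fitted effect of over 70% in size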
# Target sequence (P35462 whole entry, looked up): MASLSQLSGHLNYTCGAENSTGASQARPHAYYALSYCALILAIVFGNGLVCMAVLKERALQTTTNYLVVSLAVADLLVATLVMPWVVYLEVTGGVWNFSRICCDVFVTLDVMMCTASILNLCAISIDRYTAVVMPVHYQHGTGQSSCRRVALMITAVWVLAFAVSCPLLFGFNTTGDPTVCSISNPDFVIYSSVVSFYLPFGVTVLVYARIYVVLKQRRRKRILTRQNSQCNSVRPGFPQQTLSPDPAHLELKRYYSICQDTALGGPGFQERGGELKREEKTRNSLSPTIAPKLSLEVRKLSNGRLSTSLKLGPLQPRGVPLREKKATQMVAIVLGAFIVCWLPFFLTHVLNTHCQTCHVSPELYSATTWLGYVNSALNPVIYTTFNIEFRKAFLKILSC
# D2 ag-3 – D2 receptor agonism, beta-arrestin counterscreen | DiscoveRx PathHunter D2 beta-arrestin, luminescence, 90 min; response scale: percent relative to full dopamine signal | 2,300 tested, 5.9% active | Potency, µM (series often up to 76.9 µM), for the others: at the top dose activation, hits mostly activators | shares compounds with D2 ag-2 | AID 720507; note: potency is the fitted concentration of half-maximal effect; % of control where 0% means no effect; nearly all actives have a fitted effect of over 70% in size
# An asterisk follows results filed as active; u = inconclusive; x = no result given. Only some compounds are listed: those with a hit (about 2.4% of all), similar ones and a draw of the others. Unless noted, calls come from the whole dose curve; as a rule, active = well fitted activation curve with a large enough effect; inconclusive = small, poorly fitted or top-dose-only effect; inactive = flat fitted curve, though single readings scatter.
SMILES,D2 ag-1,D2 PAM-1,D2 ag-2,D2 PAM-2,B2AR arrestin,D2 antag,D3 ag,D2 ag-3
O=C(CCc1nnc2n(Cc3ccc(F)cc3)c(=O)c3ccccc3n12)N1CCN(c2ccccn2)CC1,-5.3,-27.2,53.0*,-5.7,-0.1%,12.3,-12.6%,-8.5%
Clc1ccccc1CN1CCN(c2ncccn2)CC1,69.8*,-38.5,79.9*,58.8*,0.0%,75.8*,-3.1%,20µM*
COc1ccc(C(=O)Nc2ccc(Cl)c(Cl)c2)c(OC)n1,0.8,-8.6,0.3,-8.9,-0.3%,-1.9,x,x
C[C@H](NC(=O)N1CCn2c1nc1ccccc12)C(=O)N1CCCCC1,-3.4,-1.6,0.5,-8.1,0.1%,6.3,x,x
COC(=O)[C@H](Cc1ccccc1)NS(=O)(=O)N[C@@H](Cc1ccccc1)C(=O)OC,-1.6,-9.0,4.7,-3.6,0.1%,-8.4,-6.1%,-1.5%
Cc1[nH]c(=O)cc2ccccc12,-4.6,-7.7,1.1,-22.4,-2.7%,-0.8,x,x
CC1(C)OC(=O)C2=C(CC(CCc3ccccc3)OC2c2ccccc2)O1 (centres undefined),-7.1,x,x,1.8,x,x,x,x
CCCCCCc1cc2cc(S(=O)(=O)c3ccc(Cl)cc3)c(=O)oc2cc1O,1.7,-5.5,x,3.3,-3.2%,x,x,x
O=C(NCC(c1cccs1)S(=O)(=O)c1cccs1)c1ccccc1F (centres undefined),x,2.3,0.2,x,x,x,x,x
N#CC[C@H](Cc1ccccc1)N1CCN(CCc2ccccc2)CCC1=O,-2.0,-16.8,49.6*,-19.8,-2.1%,33.6*,14.6%,0.5%
COc1cc(NC(=O)c2ccccc2)c(OC)cc1NC(=O)CN1CCN(c2ccccn2)CC1,7.1,-28.6,1.8,u,-0.5%,-3.0,u,u
COc1cc(OC)cc(-c2c(-c3cccs3)c3cc(-c4ccc(N(C)C)nc4)ccc3n2C)c1,-3.7,19.8,-0.4,-3.3,-1.0%,2.8,1.7%,14.0%
C(#Cc1ccccc1)CN1CCN(c2ccccn2)CC1,5.4,-17.2,45.2*,-10.1,-0.6%,20.3,9.5%,11.0%
COCCCNC(=O)c1cc(C)nc2ccc(F)cc12,-1.9,x,0.9,-4.2,-0.5%,-6.4,x,x
CCOC(=O)C1CCCN(C(=O)Cn2nc(C)n3c(cc4c(OC)cccc43)c2=O)C1 (centres undefined),u,-0.6,19.4,8.0,0.2%,4.8,u,26.6%
CCCCc1c(O)nc(N2CCN(Cc3ccccc3)CC2)[nH]c1=O,0.0,x,x,-6.1,0.0%,x,x,x
CC(=O)c1c(C)nc2ccccc2c1N,-1.0,-11.5,0.2,-8.6,0.0%,-8.5,x,x
O=C(NCCO)c1ccc(-c2cnc3cccnn23)cc1,-0.5,x,x,-8.3,x,x,x,x
Cc1onc(-c2ccccc2)c1C(=O)NNC(=S)NC(=O)c1ccc(Br)cc1,-6.7,-14.3,46.5*,-27.6,-0.9%,35.6*,0.8%,-10.4%
CC(CCc1ccccc1)NCc1cccc2ccccc12 (centres undefined),1.8,-26.9,57.1*,-78.0,0.4%,32.4*,15.7%,13.9%
COc1cccc(C(=O)/C=C/c2ccc(SC)cc2)c1,-2.9,-15.4,0.7,-1.4,0.2%,-6.0,x,x
COc1ccc(CSc2nc(C)[nH]c2[N+](=O)[O-])cc1[N+](=O)[O-],-1.0,-7.0,-1.2,-2.8,-0.3%,-9.1,x,x
COc1ccccc1N1CCN(Cc2cc3c(cc2O)OCO3)CC1,0.1,-30.5,75.1*,-18.1,0.1%,98.4*,-7.8%,8.6%
Cc1ccc(NC(=O)c2nc[nH]c2C(=O)N2CCN(C(=O)OC(C)(C)C)CC2)cc1,-2.3,-11.7,-1.2,-6.5,0.3%,14.8,-7.4%,-2.0%
COc1ccc2c(c1)CCC1C2=NN(/C(C)=C/C(C)=O)C1c1cccc(F)c1 (centres undefined),11.2,10.2,-1.0,12.1,-1.0%,-16.4,x,x
SMILES,D2 ag-1,D2 PAM-1,D2 ag-2,D2 PAM-2,B2AR arrestin,D2 antag,D3 ag,D2 ag-3
Cc1nn(Cc2ccc(Cl)c(Cl)c2)c(C)c1NC(=O)c1noc2c1CCc1ccccc1-2,x,6.4,1.5,x,x,x,x,x
CCN1CC(CN(C)Cc2nc(Cc3ccccc3)no2)CC1=O (centres undefined),0.4,-1.5,1.0,-2.8,-0.5%,-0.6,x,x
O=C(CCN1CCN(c2ccccc2)CC1)NNC(=O)Cc1ccccc1Cl,8.7,-25.1,80.6*,-19.6,0.1%,48.2*,6.0%,18.4%
CCOc1ccc2nc(NC(=O)C3CCN(S(=O)(=O)c4cnc[nH]4)CC3)sc2c1,-3.1,-9.9,1.1,-0.7,0.0%,5.2,x,x
CCCCC(O)CN1CCC(c2ccccc2)CC1 (centres undefined),-0.6,-25.3,52.0*,-47.2,-0.2%,48.3*,-10.4%,2.0%
Cn1c(CCN2CCN(c3ccccn3)CC2)nc2cc(NS(=O)(=O)c3ccc(Cl)cc3)ccc21,13.5,-5.3,0.2,-21.7,0.0%,73.9*,15.9%,u
CC1=C(C(=O)OCc2ccccc2)C(c2cccc(Br)c2)NC(=O)N1 (centres undefined),4.2,-5.5,0.9,-1.5,-1.8%,-4.1,x,x
CCCn1c(C)nc2c(c1=O)c1nc3ccccc3nc1n2-c1ccccc1,-4.4,x,x,-3.7,x,x,x,x
O=C1CN(S(=O)(=O)c2cccc(Br)c2)CCN1,-1.4,x,x,-4.2,-1.0%,x,x,x
CCCNC(=O)N1CCCC(C(N)=O)C1 (centres undefined),0.6,x,x,5.6,0.1%,x,x,x
Oc1ccccc1C=NCC(O)c1ccccc1 (centres undefined),-1.4,0.9,3.9,11.1,-0.6%,-21.3,11.6%,6.1%
O=C(N/N=C\c1cccnc1)c1cc(-c2ccc(Cl)s2)[nH]n1,0.7,-8.3,1.4,0.7,0.1%,-23.4,x,x
CN(C)c1ncc(CN2CCC(CO)(CCCc3ccccc3)CC2)s1,11.7,-19.6,68.3*,-6.5,0.3%,62.2*,-0.2%,u
NC(=O)Cn1cc(C(=O)C(=O)N2CCOCC2)c2ccccc21,0.6,7.4,-0.4,-5.4,-0.7%,5.1,x,x
CN(Cc1cccc(F)c1)C(=O)c1cc(S(=O)(=O)N2CCOCC2)ccc1N1CCCC1,1.8,0.3,0.0,2.0,0.1%,-27.1,-4.4%,-4.6%
CCN(CCCNC(=O)C1CCN(S(=O)(=O)c2c(C)[nH]c(=O)[nH]c2=O)CC1)c1cccc(C)c1,-1.1,-0.8,0.1,-1.3,0.5%,9.9,x,x
Oc1ccc(-c2nnc(-c3ccccc3)c(-c3ccccc3)n2)cc1,x,-1.4,1.1,x,-0.9%,3.5,x,x
CC(=O)c1ccc(NC(=O)C(C)N2CCN(C/C=C/c3ccccc3)CC2)cc1 (centres undefined),5.1,-13.7,19.7,-24.2,-1.0%,47.0*,u,2.4%
